Among the data in PubChem BioAssay (NCI) are growth inhibition values, retold here.

Structures are written as SMILES. About 79,000 compounds went through this panel and 15% of them were active in at least one assay; those are over-represented in the sample as a whole. A number with no mark means an inactive call. The source made the active and inactive calls. No stated cut-off is given here; in the data, active means growth inhibition above about 70%; inactive means the rest.

Test [1] in a line: NCI Yeast Anticancer Drug Screen. Data for the rad50 strain (AID 155).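 Further: 0% = growth of vehicle-only cultures of the same strain.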 As to conditions: S. cerevisiae rad50 strain growth inhibition, active compounds read high. In a few lines:
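Genetically altered yeast (DNA repair pathway); compound treatment; growth inhibition vs vehicle ctrl.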

Test [2] in a line: NCI Yeast Anticancer Drug Screen. Data for the mec2-1 strain (AID 157). The note with it: S. cerevisiae mec2-1 strain, active compounds read high. The procedure, abridged:
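Mutant yeast (mec2-1) grown with compound; growth inhibition relative to vehicle control reported.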

Test [3] in a line: NCI Yeast Anticancer Drug Screen. Data for the sgs1 mgt1 strain (AID 161).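 Further: 0% = growth of cultures given vehicle only.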 The note with it: S. cerevisiae sgs1 mgt1 strain, active compounds read high. In a few lines:
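Yeast cells carrying a defined DNA-repair defect were exposed to test compounds. Growth inhibition was measured relative to vehicle-treated controls.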

Test [4] is described as follows: NCI Yeast Anticancer Drug Screen. Data for the cln2 rad14 strain (AID 165).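 Further: 0% = growth equal to vehicle treated cultures.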 The note with it: S. cerevisiae cln2 rad14 strain, active compounds read high. The procedure, abridged: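 Readout is yeast growth inhibition versus vehicle-treated controls, using a strain with cln2 and rad14 alterations exposed to compound.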
A short description of test [5]: NCI Yeast Anticancer Drug Screen. Data for the bub3 strain (AID 167). As to conditions: S. cerevisiae bub3 mutant strain, active compounds read high. The procedure, abridged: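 Yeast carrying a defined mutation is treated with each compound, and growth is compared with that of vehicle-exposed cells to give inhibition.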
Test [6] can be described thus: NCI Yeast Anticancer Drug Screen. Data for the mlh1 rad18 strain (AID 175). The note with it: S. cerevisiae mlh1 rad18 strain growth inhibition, active compounds read high. In a few lines:
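Genetically defined yeast (DNA repair-deficient) exposed to compounds; growth inhibition determined relative to vehicle.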

The mark [7] stands for this setting: at 5.0 µM (retest, dose inferred, filed as 0.5).
[8] abbreviates: at 50.0 µM (retest, dose inferred, filed as 5.0).

As to `Cc1cccc(/C=N/Nc2ccccn2)n1`, the growth inhibition was 22% in test [1] (setting [7]); 27% in test [1] (setting [8]); 83% (active) in test [1] (at 50.0 µM); 17% in test [2] (setting [7]); 37% in test [2] (setting [8]); 78.8% (active) in test [2] (at 50.0 µM). Also, the growth inhibition in test [3] (setting [7]) was 20%; in test [3] (setting [8]), 38%; in test [3] (at 50.0 µM), 37.1%; in test [4] (setting [7]), 17%; in test [4] (setting [8]), 37%; in test [4] (at 50.0 µM) it was 23.8%. Also, the growth inhibition is 15% in test [5] (setting [7]); 41% in test [5] (setting [8]); 37.6% in test [5] (at 50.0 µM); 21% in test [6] (setting [7]); 42% in test [6] (setting [8]); 87.6% (active) in test [6] (at 50.0 µM).
In the case of `COc1ccc2c(Cc3ccccc3)c3[n+](cc2c1OC)CCc1cc2c(cc1-3)OCO2`, the growth inhibition was 2% in test [1] (setting [7]); 98% (active) in test [1] (setting [8]); 98.8% (active) in test [1] (at 50.0 µM); 8% in test [2] (setting [7]); 97% (active) in test [2] (setting [8]); 99.2% (active) in test [2] (at 50.0 µM). Also, the growth inhibition was 4% in test [3] (setting [7]); 99% (active) in test [3] (setting [8]); 99% (active) in test [3] (at 50.0 µM); -1% in test [4] (setting [7]); 98% (active) in test [4] (setting [8]); 98.2% (active) in test [4] (at 50.0 µM). Also, the growth inhibition was 12% in test [5] (setting [7]); 98% (active) in test [5] (setting [8]); 98.8% (active) in test [5] (at 50.0 µM); -4% in test [6] (setting [7]); 97% (active) in test [6] (setting [8]); 98.9% (active) in test [6] (at 50.0 µM).
Regarding `O=C1Oc2ccccc2C(=O)/C1=C/N1C(=O)/C(=C/c2ccc3c(c2)OCO3)SC1=S`, the growth inhibition in test [1] (setting [7]) is 7%; in test [1] (setting [8]), 76% (active); in test [1] (at 50.0 µM), 60.9%; in test [2] (setting [7]), -7%; in test [2] (setting [8]) it was 78% (active); in test [2] (at 50.0 µM), 47.8%. The growth inhibition in test [3] (setting [7]) was 4%; in test [3] (setting [8]), 66%; in test [3] (at 50.0 µM) it was 80.2% (active); in test [4] (setting [7]) it was -13%; in test [4] (setting [8]) it was 82% (active); in test [4] (at 50.0 µM), 70.5% (active). In addition, the growth inhibition in test [5] (setting [7]) was 31%; in test [5] (setting [8]), 30%; in test [5] (at 50.0 µM) it was 66.3%; in test [6] (setting [7]), -4%; in test [6] (setting [8]) it was 77% (active); in test [6] (at 50.0 µM), 44.3%.
Turning to `CC(C)NC(=O)OCc1c(CO)c2c(n1C)-c1ccccc1CC2`, the growth inhibition in test [1] (setting [7]) is -5%; in test [1] (setting [8]), 96% (active); in test [1] (at 50.0 µM), 95.9% (active); in test [2] (setting [7]), -4%; in test [2] (setting [8]), 96% (active); in test [2] (at 50.0 µM), 98% (active). The growth inhibition in test [3] (setting [7]) was 50%; in test [3] (setting [8]), 96% (active); in test [3] (at 50.0 µM), 97.8% (active); in test [4] (setting [7]), -10%; in test [4] (setting [8]), 95% (active); in test [4] (at 50.0 µM), 96.8% (active). For the same compound, the growth inhibition in test [5] (setting [7]) is -3%; in test [5] (setting [8]), 96% (active); in test [5] (at 50.0 µM) it was 98.3% (active); in test [6] (setting [7]), 11%; in test [6] (setting [8]), 96% (active); in test [6] (at 50.0 µM), 95.5% (active).
Turning to `CC1SC(c2ccc(Cl)cc2)N2C(=O)C(C)SC(c3ccc(Cl)cc3)N2C1=O` (stereo not given), the growth inhibition is 84% (active) in test [1] (setting [7]); 91% (active) in test [1] (setting [8]); 71% (active) in test [1] (at 50.0 µM); 53% in test [2] (setting [7]); 91% (active) in test [2] (setting [8]); 27.1% in test [2] (at 50.0 µM). Moreover, the growth inhibition in test [3] (setting [7]) was 85% (active); in test [3] (setting [8]), 95% (active); in test [3] (at 50.0 µM), 30.9%; in test [4] (setting [7]), 84% (active); in test [4] (setting [8]), 93% (active); in test [4] (at 50.0 µM) it was 52.6%. In addition, the growth inhibition was 79% (active) in test [5] (setting [7]); 94% (active) in test [5] (setting [8]); 26.1% in test [5] (at 50.0 µM); 74% (active) in test [6] (setting [7]); 90% (active) in test [6] (setting [8]); 60% in test [6] (at 50.0 µM).
With `CCOC(=O)CC(N)CC(=O)OCC`, the growth inhibition in test [1] (setting [7]) is -142%; in test [1] (setting [8]), -157%; in test [1] (at 50.0 µM), 94.8% (active); in test [2] (setting [7]) it was -47%; in test [2] (setting [8]), -49%; in test [2] (at 50.0 µM) it was 39.1%. Further, the growth inhibition in test [3] (setting [7]) was -56%; in test [3] (setting [8]) it was -64%; in test [3] (at 50.0 µM), -1.35%; in test [4] (setting [7]) it was -53%; in test [4] (setting [8]), -53%; in test [4] (at 50.0 µM), -4.7%. In addition, the growth inhibition was -67% in test [5] (setting [7]); -79% in test [5] (setting [8]); 75.2% (active) in test [5] (at 50.0 µM); -110% in test [6] (setting [7]); -113% in test [6] (setting [8]); 44.5% in test [6] (at 50.0 µM).
As to `NCCNC[Si](c1ccccc1)(c1ccccc1)c1ccccc1`, the growth inhibition in test [1] (setting [7]) is -13%; in test [1] (setting [8]) it was 92% (active); in test [1] (at 50.0 µM), 7.6%; in test [2] (setting [7]), -3%; in test [2] (setting [8]) it was 92% (active); in test [2] (at 50.0 µM), -21.4%. Besides, the growth inhibition in test [3] (setting [7]) was -10%; in test [3] (setting [8]), 84% (active); in test [3] (at 50.0 µM) it was 8.2%; in test [4] (setting [7]), -4%; in test [4] (setting [8]), 96% (active); in test [4] (at 50.0 µM) it was 5.3%. Also, the growth inhibition in test [5] (setting [7]) was -10%; in test [5] (setting [8]) it was 94% (active); in test [5] (at 50.0 µM) it was 17.6%; in test [6] (setting [7]), -12%; in test [6] (setting [8]), 87% (active); in test [6] (at 50.0 µM), 11.4%.
On to `CC1C2CC(C(S(=O)(=O)N3CCOCC3)/C2=N\O)C1(C)C` (stereo not given), for which the growth inhibition in test [1] (setting [7]) is -4%; in test [1] (setting [8]), -14%; in test [1] (at 50.0 µM), 88.2% (active); in test [2] (setting [7]) it was -12%; in test [2] (setting [8]), -31%; in test [2] (at 50.0 µM), 92.2% (active). Besides, the growth inhibition is -4% in test [3] (setting [7]); -4% in test [3] (setting [8]); 86.5% (active) in test [3] (at 50.0 µM); -20% in test [4] (setting [7]); 20% in test [4] (setting [8]); 89.2% (active) in test [4] (at 50.0 µM). The growth inhibition is 0% in test [5] (setting [7]); -19% in test [5] (setting [8]); 89.9% (active) in test [5] (at 50.0 µM); 16% in test [6] (setting [7]); -18% in test [6] (setting [8]); 83.2% (active) in test [6] (at 50.0 µM).
With `O=C(/C=C/C(=O)N1CCCC1)N1CCCC1`, the growth inhibition in test [1] (setting [7]) was 6%; in test [1] (setting [8]) it was 10%; in test [1] (at 50.0 µM), 1.15%; in test [2] (setting [7]), 3%; in test [2] (setting [8]), 1%; in test [2] (at 50.0 µM), 0.65%. For the same compound, the growth inhibition in test [3] (setting [7]) is 4%; in test [3] (setting [8]), 3%; in test [3] (at 50.0 µM) it was 14.8%; in test [4] (setting [7]), -4%; in test [4] (setting [8]), -11%; in test [4] (at 50.0 µM) it was -1.35%. For the same compound, the growth inhibition in test [5] (setting [7]) is 2%; in test [5] (setting [8]), 6%; in test [5] (at 50.0 µM), 2.55%; in test [6] (setting [7]) it was -2%; in test [6] (setting [8]) it was -2%; in test [6] (at 50.0 µM) it was 37.4%.
`OC(c1ccccc1)(c1ccccc1)C1CCCCC1`: the growth inhibition is 14% in test [1] (setting [7]); 97% (active) in test [1] (setting [8]); 25.5% in test [1] (at 50.0 µM); 7% in test [2] (setting [7]); 97% (active) in test [2] (setting [8]); 1.7% in test [2] (at 50.0 µM). In addition, the growth inhibition in test [3] (setting [7]) was -4%; in test [3] (setting [8]), 98% (active); in test [3] (at 50.0 µM) it was 40.1%; in test [4] (setting [7]) it was -8%; in test [4] (setting [8]) it was 96% (active); in test [4] (at 50.0 µM), -5.35%. Further, the growth inhibition in test [5] (setting [7]) was -13%; in test [5] (setting [8]) it was 97% (active); in test [5] (at 50.0 µM), 5.95%; in test [6] (setting [7]), 2%; in test [6] (setting [8]) it was 97% (active); in test [6] (at 50.0 µM) it was 9.9%.
